Shown are actives, neighbours in structure and some others; about 2.8% of the full set was active somewhere.
Peg3 promoter = reduces Peg3 promoter-driven luciferase expression in HeLa | HeLa PEG-Prom luciferase reporter, luminescence, overnight | inhibition, % at 20 µM | actives 1.7% (n = 360,000);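 active means inhibition of at least 50% at 20 µM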
HIF-2a block = blocks HIF-2a reporter activity; 786-0 RCC cells HIF-2a reporter, luciferase luminescence, overnight; inhibition, % at 18.8 µM; actives 0.72% (n = 360,000); AID 624352;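 active means inhibition of the luminescence signal of 40% or more relative to plate controls, in a single-dose primary screen at 18.75 µM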
Shn3 inh set2 = Schnurri-3 reporter inhibition in Clone20 osteoblasts | Clone20 osteoblast Shn3 3'UTR firefly luciferase, 24 h | inhibition, % at 12.5 µM | actives 0.52% (n = 360,000) | AID 588674;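 active means mean inhibition of at least 75% with every replicate also reaching 75%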;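 further: 0% = median of neutral control wells and 100% = pilot-screen positive control compound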
KKLEB cytotox = counter-screen for CF NF-kB inhibitors: cytotoxicity. actives 0.36% (n = 360,000). KKLEB CF airway cells viability, ATPlite luminescence, overnight; hits give low values; cells stimulated with P. aeruginosa culture filtrate. activity change (cytotoxicity), % at 5 µM;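 active means corrected activity change at or below -50% at 5 µM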
CF NFkB inh = blocks PAF-induced NF-kB reporter in cystic fibrosis cells. KKLEB NF-kB-GFP reporter, GFP fluorescence overnight. inhibition, % at 5 µM. actives 0.86% (n = 360,000);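 active means at least 50% inhibition at 5 µM, scaled per plate between neutral and stimulator controls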;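 further: PAF is a Pseudomonas aeruginosa culture filtrate used as stimulus; plate controls were PAF-stimulated DMSO wells for no effect and unstimulated DMSO wells for full effect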
TRPM1 prom inh = inhibitors of MITF-driven TRPM1 promoter in melanoma cells | SK-MEL-5 TRPM1 promoter luciferase, 24 h | inhibition, % at 12.5 µM | actives 0.83% (n = 330,000);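 active means mean inhibition across replicates of 60% or more, whatever share of single replicates reaches that level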
Mdm2-MdmX confirm = Mdm2/MdmX (human) interaction inhibition, confirmed; shares compounds with HIF-2a block; SaOS-2 split-luciferase Mdm2/MdmX complementation, luminescence; inhibition, % at 8 µM; actives 99% (n = 740);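 active means mean inhibition of the luminescence signal across two replicates at or above 26 percent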
Target sequence (O15151 whole entry, looked up): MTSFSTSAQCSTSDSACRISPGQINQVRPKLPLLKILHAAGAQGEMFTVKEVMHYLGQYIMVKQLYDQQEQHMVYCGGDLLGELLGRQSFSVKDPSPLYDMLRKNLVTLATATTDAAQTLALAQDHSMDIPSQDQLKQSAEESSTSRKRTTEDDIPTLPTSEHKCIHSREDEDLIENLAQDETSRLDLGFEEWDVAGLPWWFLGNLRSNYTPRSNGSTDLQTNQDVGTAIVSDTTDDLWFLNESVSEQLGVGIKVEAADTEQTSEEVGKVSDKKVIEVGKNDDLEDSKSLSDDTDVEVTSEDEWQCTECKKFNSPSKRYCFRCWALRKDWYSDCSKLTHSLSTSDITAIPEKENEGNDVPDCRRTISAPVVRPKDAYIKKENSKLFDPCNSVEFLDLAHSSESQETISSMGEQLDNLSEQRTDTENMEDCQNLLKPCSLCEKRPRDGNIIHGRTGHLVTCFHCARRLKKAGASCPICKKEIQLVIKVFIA
Target sequence (Q00987 whole entry, looked up): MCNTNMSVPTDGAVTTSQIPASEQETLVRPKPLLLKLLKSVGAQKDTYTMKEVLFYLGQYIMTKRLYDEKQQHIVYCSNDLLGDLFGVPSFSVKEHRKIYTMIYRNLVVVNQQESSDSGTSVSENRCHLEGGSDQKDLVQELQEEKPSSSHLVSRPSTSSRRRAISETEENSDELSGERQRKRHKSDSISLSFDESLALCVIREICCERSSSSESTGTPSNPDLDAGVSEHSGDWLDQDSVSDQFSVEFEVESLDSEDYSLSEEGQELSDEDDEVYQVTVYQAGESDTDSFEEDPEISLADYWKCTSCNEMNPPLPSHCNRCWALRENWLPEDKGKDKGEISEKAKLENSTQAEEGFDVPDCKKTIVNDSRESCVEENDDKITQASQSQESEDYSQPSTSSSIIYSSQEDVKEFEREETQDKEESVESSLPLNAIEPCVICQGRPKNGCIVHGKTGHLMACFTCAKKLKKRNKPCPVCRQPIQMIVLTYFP
HIF-2a conf = HIF-2a inhibition, single concentration confirmation. shares compounds with HIF-2a block. 786-0 RCC cells, HIF-2a luciferase reporter luminescence, overnight. inhibition, % at 18.8 µM. actives 56% (n = 1,800). AID 651580;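 active means mean inhibition across four replicates of at least 40 percent at the single tested concentration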
HIF-1a cs = inhibits HIF-1a reporter, a counter-screen for HIF-2a inhibitors | inhibition, % at 18.8 µM | shares compounds with HIF-2a block | MiaPaCa-2 HIF-1a luciferase reporter, desferoxamine, overnight | AID 651589 | actives 72% (n = 1,800);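 active means mean inhibition of the reporter signal across four replicates at the single tested dose of 50% or more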
The depositor's hits bear a star; / = not tested or not shown.

SMILES | Peg3 promoter | HIF-2a block | Shn3 inh set2 | KKLEB cytotox | CF NFkB inh | TRPM1 prom inh | HIF-2a conf | HIF-1a cs | others
O=S(=O)(c1ccc(Br)cc1Cl)N1CCN(CCO)CC1 | 2.7 | 9.8 | -15.5 | 7.4 | -11.5 | 2.7 | / | /
NC(=O)CC(NC(=O)c1ccccc1)c1ccc(N2CCCCCCC2)c([N+](=O)[O-])c1 (stereo not drawn) | 16.9 | 9.5 | 59.3 | -10.3 | -2.1 | -6.9 | / | /
CC1CCN(CCC(=O)NN)CC1 | 1.8 | 19.9 | -13.2 | -15.8 | 27.2 | -2.0 | / | /
Cc1ccc(CNC(=O)COC(=O)CCCOc2ccc(Cl)cc2Cl)cc1 | 3.3 | 62.4* | -0.4 | 5.7 | -1.1 | 19.4 | 69.7* | 56.6*
CC(=O)Nc1ccccc1OCC(=O)NCC(F)(F)F | 5.7 | 8.5 | -2.8 | 17.3 | 3.2 | -7.2 | / | /
Cc1cc(C)c2sc(N(CCCN(C)C)C(=O)c3ccc(S(=O)(=O)N4CCc5ccccc5C4)cc3)nc2c1 | 95.6* | 63.5* | -28.0 | -77.9* | 48.3 | 89.2* | 57.5* | 99.6*
CC(=O)c1ccc(OCCCC(=O)N2CCN(S(=O)(=O)c3ccc(C(C)C)cc3)CC2)cc1 | -1.9 | 7.5 | 61.0 | 3.3 | -15.6 | 11.5 | / | /
Cc1ccc(S(=O)(=O)C(NC(=O)c2ccccc2)=C(Cl)Cl)cc1 | 52.4* | 41.4* | -2.4 | -6.5 | 6.8 | 12.0 | 12.8 | 82.2*
COc1cccc(CNC(=O)[C@@H](C)N2C(=O)N3CCc4c([nH]c5ccc(OC)cc45)C3(C)C2=O)c1 (stereo partly drawn) | 16.1 | 13.3 | 19.5 | -16.4 | 24.7 | -4.1 | / | /
COc1ccc2cc3c(N)nn(C(=O)Cc4c[nH]c5ccccc45)c3nc2c1 | 106.1* | 50.3* | 22.6 | -25.9 | 85.5* | 63.4* | 30.2 | 101.9* | Mdm2-MdmX confirm=102.5*
O=C(CCSCc1cccc(Cl)c1)NCCc1ccccc1 | 2.7 | 0.9 | -7.3 | -2.1 | -5.6 | -7.0 | / | /
COc1ccccc1Oc1cc(C#N)c(C#N)cc1-n1nnc2ccccc21 | 22.9 | 46.3* | -0.7 | -4.5 | 6.6 | 21.4 | 19.9 | 54.4*
CC(=O)Nc1cccc(-c2cnc(N)c(C(=O)c3cccnc3)n2)c1 | 70.6* | 41.0* | -4.6 | -8.2 | 74.6* | 43.9 | / | / | Mdm2-MdmX confirm=102.0*
CCCNC(=O)Cn1cnc([N+](=O)[O-])n1 | -0.8 | 17.7 | 10.7 | -14.0 | -1.5 | 3.6 | / | /
Cc1cc2oc(=O)cc(Cn3ncc(Cl)c(Cl)c3=O)c2cc1Cl | 106.1* | -38.2 | 97.1* | -68.7* | 87.8* | 83.4* | / | / | Mdm2-MdmX confirm=103.0*
NC(=O)CC(NC(=O)c1ccccc1)c1ccc(NCCc2ccc(Cl)cc2)c([N+](=O)[O-])c1 (stereo not drawn) | 16.4 | 50.3* | 45.0 | -14.4 | 1.6 | 7.2 | -2.7 | 33.4
Cc1ccc(S(=O)(=O)N2CCCCC2)cc1NC(=O)c1ccc(Cl)nc1 | 12.0 | 20.2 | 11.1 | -7.2 | 16.4 | 4.1 | / | /
CS(=O)(=O)c1nc(-c2ccccc2)cc(-c2ccccc2)c1C#N | 101.2* | 76.0* | 30.2 | -15.3 | 61.1* | 41.4 | 34.1 | 106.2*
Cc1c(/C(O)=C2/C(=O)C(=O)N(CCN3CCOCC3)C2c2ccccn2)cnn1-c1ccccc1 (stereo not drawn) | 33.5 | 72.8* | 39.7 | -3.4 | -0.7 | 46.7 | 40.4* | 58.7*
C#CC(=O)CC1(CN(Cc2ccccc2)C(=O)OC(C)(C)C)CCCCC1 | 60.4* | 44.0* | 20.6 | -104.2* | 84.4* | 4.6 | 2.4 | 19.1
CCc1ccc(N=c2c([N+](=O)[O-])nn(-c3ccc4c(c3)OCCO4)n2O)cc1 | -165.4 | -118.8 | 5.4 | 3.7 | -9.6 | 4.7 | / | /
Cc1nc2ccc(NC(=O)c3nn(CC(C)C)c(=O)c4ccccc34)cc2s1 | -42.6 | -46.6 | -10.2 | 4.1 | -12.7 | 11.9 | / | / | Mdm2-MdmX confirm=93.2*
Cc1ccc(C)c(-c2nc3cc(N)ccc3o2)c1 | -167.2 | 64.9* | 20.4 | 13.3 | -29.5 | 20.1 | 70.3* | 28.5
CCOC(=O)/C(=C/c1c(C)n(C)c2ccc([N+](=O)[O-])cc12)C(C)=O | 48.6 | 72.3* | 10.1 | -8.8 | 2.3 | -9.0 | 70.2* | 59.5*
Cc1cccc(Cn2ncc(Cl)c(Cl)c2=O)c1 | 43.5 | 13.5 | 51.2 | 11.0 | 23.4 | 28.3 | / | / | Mdm2-MdmX confirm=102.7*
SMILES | Peg3 promoter | HIF-2a block | Shn3 inh set2 | KKLEB cytotox | CF NFkB inh | TRPM1 prom inh | HIF-2a conf | HIF-1a cs | others
S=C(c1ccc(-c2ccccc2)cc1)N1CCOCC1 | 22.6 | 86.2* | 26.0 | -11.0 | 1.8 | -10.7 | 89.2* | 53.5*
CC(=O)OCC(=O)[C@@]1(O)CC[C@H]2[C@@H]3CCC4=CC(=O)C=C[C@]4(C)[C@H]3C(=O)C[C@@]21C | -4.8 | -146.9 | -0.4 | 18.1 | 18.9 | / | / | /
O=C(Cn1nnc(-c2ccccc2)n1)Nc1cccc(S(=O)(=O)N2CCCC2)c1 | -3.1 | -2.4 | 41.0 | -0.1 | -10.7 | 6.4 | / | /
O=c1[nH]cnc2c1ncn2[C@@H]1O[C@H](COS(=O)(=O)O)[C@@H](O)[C@H]1O | -12.6 | 2.6 | -12.1 | 8.5 | -12.2 | 3.5 | / | /
COC(=O)N/N=C/c1cc(N=Nc2ccccc2)ccc1O | -44.3 | -99.2 | 7.6 | 14.3 | 13.4 | -0.1 | / | /
O=C(NCc1ccccc1)c1cc(C2COCCN2C(=O)CCc2ccccc2)on1 (stereo not drawn) | 11.6 | 11.4 | 4.1 | -2.5 | -56.7 | / | / | /
CC(C)c1nc(SCC(=O)Nc2ccc3c(c2)OCCO3)n[nH]1 | -7.0 | -5.0 | 4.5 | -6.4 | -3.7 | 5.2 | / | /
CO[C@H]1C=CO[C@@]2(C)Oc3c(C)c(O)c4c(O)c(c(C=NN5CCN(C)CC5)c(O)c4c3C2=O)NC(=O)C(C)=CC=C[C@H](C)[C@H](O)[C@@H](C)[C@@H](O)[C@@H](C)[C@H](OC(C)=O)[C@@H]1C | 13.1 | 7.9 | 3.1 | 3.7 | 7.4 | 15.7 | / | /
Cc1ccc(S(=O)(=O)/C(=C/Cl)NC(=O)c2ccccc2)cc1 | 80.7* | 41.4* | 61.2 | -26.1 | 49.1 | 32.9 | 8.0 | 67.5*
COCCCNC(=O)c1ccc(-n2nc(C(F)(F)F)cc2-c2cccs2)cc1 | 40.5 | 48.8* | 18.6 | -10.0 | 43.5 | 19.2 | 34.5 | 41.1
Cc1ccc(C(=O)C=CC=Cc2ccccc2)cc1 | -211.0 | -195.4 | -12.3 | 1.7 | -17.8 | / | / | /
CC(=O)Nc1ccc(Nc2cc(C)nc3c(-c4ccccc4)cnn23)cc1 | 38.6 | 52.8* | 28.2 | -10.1 | 18.8 | -1.3 | 77.7* | 92.5*
CN(C)CCn1c2ccccc2c2nc3ccc([N+](=O)[O-])cc3cc21 | -10.6 | -70.5 | 1.1 | 1.0 | -81.3 | / | / | / | Mdm2-MdmX confirm=102.5*

Source: PubChem BioAssay
